Results on 8 compounds are retold here after PubChem BioAssay (Tox21).

Experiment [1] in a line: qHTS assay to identify small molecule agonists of the vitamin D receptor (VDR) signaling pathway - cell viability counter screen (AID 743224). Further: series mostly up to about 63 µM; on the % scale 0 is the no-effect control and ±100 the full control effect; nearly all actives have a fitted effect of over 50% in size. The method, boiled down:
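VDR-bla cells were preincubated 4 h at 37C/5% CO2, then exposed to compounds for 16 h. After the 2 h room-temperature bla FRET read, CellTiter-Glo was added to the same wells and luminescence read after 30 min.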
In general terms: Quantitative high-throughput screening tests each substance at several concentrations.

A short description of experiment [2]: qHTS assay to identify small molecule antagonists of the vitamin D receptor (VDR) signaling pathway - cell viability counter screen (AID 743225). Further: on the % scale 0 is the no-effect control and ±100 the full control effect; nearly all actives have a fitted effect of over 50% in size. In short, it runs like this: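 VDR-UAS-bla HEK 293T cells were plated and incubated 4 h at 37C, then dosed with compound plus 3 nM (final) 1-alpha,25-dihydroxyvitamin D3 for 16 h. After the 2 h beta-lactamase read, viability in the same wells was read as CellTiter-Glo luminescence after 30 min at room temperature.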

Experiment [3] can be described thus: qHTS assay to identify small molecule agonists of the NFkB signaling pathway - cell viability counter screen (AID 1159515; calls by dose curve; further: series mostly up to about 61 µM; on the % scale 0 is the no-effect control and ±100 the full control effect; nearly all actives have a fitted effect of over 55% in size). In short, it runs like this: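 NFkB-bla ME-180 cells, 2,000/well, were plated overnight at 37 C, 5% CO2, then exposed to compounds in DMSO for 5 hr. After the bla FRET read, CellTiter-Glo was added to the same wells; luminescence was read after 30 min at room temperature.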

Experiment [4] in a line: qHTS assay to identify small molecule agonists of the endoplasmic reticulum stress response signaling pathway (AID 1159516; active means well fitted activation curve with a large enough effect in the signal ratio in the repeat runs, not every such curve was filed as active; the % refers to the signal ratio; further: on the % scale 0 is the no-effect control and ±100 the full control effect). The method, boiled down: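 CellSensor ESRE-bla HeLa cells, carrying a beta-lactamase reporter driven by the ER stress response element, were plated overnight and exposed to compounds for 5 hr at 37 C. Reporter activity was read as FRET substrate fluorescence after 2 hr at room temperature.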

Experiment [5] can be described thus: qHTS assay to identify small molecule agonists of the endoplasmic reticulum stress response signaling pathway - cell viability counter screen (AID 1159517; calls by dose curve; further: series mostly up to about 61 µM; on the % scale 0 is the no-effect control and ±100 the full control effect; nearly all actives have a fitted effect of over 50% in size). The method, boiled down: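 Cells, HeLa ESRE-bla; density, 1,500/well; dosing, 5 hr at 37 C, 5% CO2; readout, CellTiter-Glo luminescence after 30 min RT.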
Experiment [6] is described as follows: qHTS assay to identify small molecule antagonists of the retinoid-related orphan receptor gamma (ROR-gamma) signaling pathway - cell viability counter screen (AID 1159520). Further: on the % scale 0 is the no-effect control and ±100 the full control effect; nearly all actives have a fitted effect of over 50% in size. In short, it runs like this: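 Cytotoxicity was read from cellular ATP (CellTiter-Glo luminescence) after 16 hr at 37 C with 1 uM doxycycline induction. The inducer was added 2 hr after compound transfer to Tet-on ROR gamma CHO cells.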

Experiment [7] deals with Nuclear receptor ROR-gamma (Homo sapiens) (UniProt P51449). The experiment can be described thus: qHTS assay to identify small molecule antagonists of the retinoid-related orphan receptor gamma (ROR-gamma) signaling pathway (AID 1159521). In short, it runs like this:
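Tet-on ROR-gamma CHO cells with ROR response element-luciferase reporter; compounds added 2 hr before 1 uM doxycycline induction, then 16 hr at 37 C. Antagonism scored as decreased ONE-Glo luminescence.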

Experiment [8] in a line: qHTS assay to identify small molecule agonists of the AP-1 signaling pathway - cell viability counter screen (AID 1159525; calls by dose curve; further: nearly all actives have a fitted effect of over 55% in size). The method, boiled down:
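Luminescent ATP readout (Cell Titer Glo, 30 min RT), normalised to DMSO and tetra n-octyl ammonium bromide controls. Cells were ME-180 AP-1-bla in 0.5% dialyzed FBS Opti-MEM, with a 5 h, 37 °C compound exposure.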

The nature of experiment [9]: qHTS assay to identify small molecule agonists of the AP-1 signaling pathway (AID 1159526; calls by dose curve; further: on the % scale 0 is the no-effect control and ±100 the full control effect).
For experiment [10], the target named is Retinoic acid receptor RXR-alpha (Homo sapiens) (UniProt P19793). In words: qHTS assay to identify small molecule agonists of the RXR signaling pathway (AID 1159527; calls by dose curve; further: on the % scale 0 is the no-effect control and ±100 the full control effect; nearly all actives have a fitted effect of over 35% in size). In short, it runs like this: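 GeneBLAzer RXR-alpha-UAS-bla HEK 293T cells in 2% charcoal-stripped FBS medium were exposed to compounds for 16 hr at 37 C in agonist mode. Beta-lactamase reporter read as 460/530 nm FRET ratio after 2 hr substrate loading.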
Sequence of Retinoic acid receptor RXR-alpha (Homo sapiens) (P19793 whole entry, looked up): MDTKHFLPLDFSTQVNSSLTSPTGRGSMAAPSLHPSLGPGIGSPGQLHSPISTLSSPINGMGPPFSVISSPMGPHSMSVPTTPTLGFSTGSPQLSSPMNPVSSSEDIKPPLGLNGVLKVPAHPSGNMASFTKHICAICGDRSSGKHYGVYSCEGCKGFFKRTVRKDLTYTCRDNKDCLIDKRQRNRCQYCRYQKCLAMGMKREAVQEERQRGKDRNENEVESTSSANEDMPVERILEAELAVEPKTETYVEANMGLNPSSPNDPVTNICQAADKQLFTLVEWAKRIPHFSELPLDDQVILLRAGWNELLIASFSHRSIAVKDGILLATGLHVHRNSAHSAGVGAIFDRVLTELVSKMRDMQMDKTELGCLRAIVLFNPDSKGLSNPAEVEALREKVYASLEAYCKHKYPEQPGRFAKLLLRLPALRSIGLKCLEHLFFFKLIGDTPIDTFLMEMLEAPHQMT

Experiment [11] in a line: qHTS assay to identify small molecule agonists of the RXR signaling pathway - cell viability counter screen (AID 1159529). In short, it runs like this: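 RXR-alpha-UAS-bla HEK 293T cells in medium with 2% charcoal-stripped FBS were pre-incubated 5 hr, then compound-treated 16 hr at 37 C. Viability was read by CellTiter-Glo luminescence in the same wells as the beta-lactamase assay, with tetraoctyl ammonium bromide as positive control.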

Experiment [12] in a line: qHTS assay to identify small molecule antagonists of the retinoid acid receptor (RAR) signaling pathway - cell viability counter screen (AID 1159551). Further: on the % scale 0 is the no-effect control and ±100 the full control effect; nearly all actives have a fitted effect of over 35% in size. In short, it runs like this: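 C3RL4 cells were seeded overnight at 37 C, then treated with compounds plus 1 uM (final) retinol for 6 h at 37 C. Viability was read as ATP by CellTiter-Glo luminescence after 30 min at room temperature.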

A short description of experiment [13]: qHTS assay to identify small molecule agonists of the retinoic acid receptor (RAR) signaling pathway (AID 1159553). Further: potency means the concentration at half of the fitted maximal effect. In short, it runs like this:
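C3RL4 cells carrying a RARE luciferase reporter were plated overnight at 37 C, then exposed to compounds in DMSO for 6 hr at 37 C and 5% CO2. Luminescence was read 30 min after luciferase reagent addition at room temperature.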

The nature of experiment [14]: qHTS assay to identify small molecule antagonists of the estrogen related receptor (ERR) signaling pathway - cell viability counter screen (AID 1224818).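 Further: series mostly up to about 46 µM; viability measured after 17.5 h of compound exposure; on the % scale 0 is the no-effect control and ±100 the full control effect.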 In short, it runs like this:
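ERR reporter cells plated 6 h at 37 C/5% CO2, then compounds in DMSO pin-transferred and incubated 17.5 h at 37 C. Viability read as CellTiter-Fluor fluorescence after 30 min at 37 C.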

Experiment [15] is described as follows: qHTS assay to identify small molecule antagonists of the estrogen related receptor signaling pathway with the pleiotropic PPARgamma coactivator (PGC) cell viability counter screen (AID 1224822; further: series mostly up to about 46 µM; on the % scale 0 is the no-effect control and ±100 the full control effect). In short, it runs like this: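 PGC/ERR cells were seeded at 2,000 cells/well, rested 6 h at 37 C/5% CO2, then given compounds in DMSO by pin tool and incubated 17.5 h at 37 C. Viability came from CellTiter-Fluor fluorescence after 30 min.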

Experiment [16] can be described thus: qHTS assay to identify small molecule antagonists of the retinoic acid receptor (RAR) signaling pathway (AID 1159552). In short, it runs like this: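 Retinol signaling pathway inhibitors screened in C3RL4 RARE-luciferase reporter cells seeded overnight at 37 C, then compounds added with 1 uM (final) retinol as pathway substrate. After 6 hr at 37 C, luciferase luminescence read after 30 min at room temperature.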

Each structure is given as a SMILES string. Inconclusive results are not listed. A number with no mark means an inactive call. Active and inactive are the calls of the source. Unless noted, the call rests on the fitted dose curve; in most records, active means well fitted curve in the direction sought with a large enough effect in the repeat runs; inconclusive means weak or mixed curves; inactive means no such curve, though single readings can be large; an effect the other way counts as inactive or inconclusive.

Consider `NCCCC(N)(C(=O)O)C(F)F` (stereo unspecified), for which the outcome in experiment [1], in experiment [2], in [3], in experiment [4], in experiment [5] and in experiment [6] was inactive. Besides, the outcome in [8], in experiment [9], in experiment [12], in [14] and in experiment [15] was inactive. Moreover, the Potency entry in experiment [7], in experiment [10], in [11] and in [13] was “inactive” in each case.

As for `COC(=O)Nc1ccc(Cl)c(Cl)c1`, the outcome in [1], in [2], in experiment [3], in [4], in [5] and in [6] was inactive. The result in [8], in experiment [9] and in experiment [12] was inactive. The Potency result in [7], in experiment [10], in experiment [11], in experiment [16] and in [13] was “inactive” throughout.

In the case of `CCN[C@@H]1C[C@H](N)[C@@H](OC2OC(CN)=CCC2N)[C@H](O)[C@H]1O[C@H]1OC[C@](C)(O)[C@H](NC)[C@H]1O` (stereo partly specified), the activity change, negative = cytotoxicity was 0.0384% [at 0.55 µM] in experiment [1], -1.46% [at 0.628 µM] in experiment [5], -0.24% [at 0.29 µM] in experiment [11] and 2.69% [at 0.349 µM] in experiment [12]. The viability change, negative = cytotoxic is 2.46% [at 0.628 µM] in experiment [2] and 0.839% [at 0.29 µM] in experiment [8]. The activity, negative = cytotoxic in [3] was 6.29% [at 0.628 µM]. Besides, the activation in experiment [4] was 0.974% [at 0.628 µM]; in [9], -3.82% [at 0.29 µM]; in [10] it was 6.62% [at 0.29 µM]; in experiment [13], 1.16% [at 0.756 µM]. For the same compound, the activity, negative = cytotoxicity in experiment [6] was 3.44% [at 0.349 µM]. The activity change, negative = inhibition in experiment [7] was 45.3% [at 0.35 µM]. For the same compound, in experiment [16], the activity, negative = inhibition is 11.8% [at 0.349 µM].

With `CC1=NN(c2cc(S(=O)(=O)O)ccc2Cl)C(=O)C1N=Nc1ccccc1` (stereo unspecified), the call in experiment [1], in [2], in [3], in experiment [4], in experiment [5] and in [6] was inactive. In addition, the compound was called inactive in [8], in experiment [9] and in experiment [12]. Also, the Potency result in [7], in experiment [10], in experiment [11] and in experiment [16] was “inactive” throughout. Further, in experiment [13], the Potency was 68.6 µM (active).

Turning to `CCCCS(=O)(=O)N[C@@H](Cc1ccc(OCCCCC2CCNCC2)cc1)C(=O)O`, the call in experiment [1], in experiment [2], in experiment [3], in experiment [4], in experiment [5] and in [6] was inactive. Besides, the compound was called inactive in experiment [8], in [9] and in [12]. In addition, the Potency result in experiment [7], in experiment [10], in [11] and in experiment [13] was “inactive” throughout.

As to `Cc1ccccc1N=C(N)N=C(N)N`, the compound was classed as inactive in experiment [1], in [2], in [3], in [4], in experiment [5] and in experiment [6]. For the same compound, the compound was called inactive in experiment [8], in [9] and in experiment [12]. The Potency result in experiment [7], in experiment [10], in experiment [11] and in experiment [16] was “inactive” each time.

In the case of `C[C@H]1C[C@H]2[C@@H]3CCC4=CC(=O)C=C[C@]4(C)[C@H]3C(=O)C[C@]2(C)[C@@]1(O)C(=O)CO`, the outcome in experiment [1], in [2], in [3], in experiment [4], in [5] and in experiment [6] was inactive. Also, the outcome in experiment [8], in experiment [9] and in [12] was inactive. Besides, the Potency result in experiment [7], in [10], in experiment [11] and in experiment [16] was “inactive” in each case.

As for `CCCc1nn(C)c2c(=O)[nH]c(-c3cc(S(=O)(=O)N4CCN(C)CC4)ccc3OCC)nc12`, the outcome in [1], in experiment [2], in [3], in experiment [4], in experiment [5] and in experiment [6] was inactive. The outcome in experiment [8], in [9], in [12], in [14] and in experiment [15] was inactive. In addition, the Potency result in experiment [7], in experiment [10], in experiment [11] and in experiment [13] was “inactive” each time.
